Tests used:
[1] = target: T1, Ephrin type-B receptor 2 (Homo sapiens) (UniProt P29323); conditions: at 1 µM
T1 sequence (whole entry): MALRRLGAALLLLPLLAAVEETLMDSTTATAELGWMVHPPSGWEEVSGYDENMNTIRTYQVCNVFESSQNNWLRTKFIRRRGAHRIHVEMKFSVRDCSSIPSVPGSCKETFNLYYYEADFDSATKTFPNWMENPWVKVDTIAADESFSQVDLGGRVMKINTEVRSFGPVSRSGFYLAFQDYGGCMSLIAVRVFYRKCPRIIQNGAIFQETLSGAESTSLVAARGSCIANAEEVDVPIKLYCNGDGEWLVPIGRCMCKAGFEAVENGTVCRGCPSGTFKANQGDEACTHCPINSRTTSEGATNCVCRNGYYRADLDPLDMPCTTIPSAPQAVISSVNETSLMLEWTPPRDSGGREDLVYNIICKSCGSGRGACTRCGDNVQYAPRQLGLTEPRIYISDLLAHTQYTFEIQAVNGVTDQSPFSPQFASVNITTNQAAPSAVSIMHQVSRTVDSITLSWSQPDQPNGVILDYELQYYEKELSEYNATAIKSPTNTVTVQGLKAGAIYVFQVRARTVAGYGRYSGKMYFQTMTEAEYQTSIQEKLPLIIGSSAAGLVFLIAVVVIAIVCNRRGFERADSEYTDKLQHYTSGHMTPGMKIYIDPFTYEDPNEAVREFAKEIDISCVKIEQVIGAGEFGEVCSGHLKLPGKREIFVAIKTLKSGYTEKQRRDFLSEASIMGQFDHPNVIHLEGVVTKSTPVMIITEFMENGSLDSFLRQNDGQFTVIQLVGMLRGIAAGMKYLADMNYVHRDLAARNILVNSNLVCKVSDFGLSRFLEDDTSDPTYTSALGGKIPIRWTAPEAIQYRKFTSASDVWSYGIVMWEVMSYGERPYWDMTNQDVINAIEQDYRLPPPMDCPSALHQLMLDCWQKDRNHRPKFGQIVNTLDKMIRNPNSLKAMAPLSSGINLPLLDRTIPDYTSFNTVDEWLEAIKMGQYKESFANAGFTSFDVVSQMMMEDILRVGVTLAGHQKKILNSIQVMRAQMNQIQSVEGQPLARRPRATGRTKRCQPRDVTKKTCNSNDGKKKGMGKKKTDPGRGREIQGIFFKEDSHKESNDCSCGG

[2] = target: T2, Ephrin type-B receptor 3 (Homo sapiens) (UniProt P54753); conditions: at 0.1 µM
T2 sequence (whole entry): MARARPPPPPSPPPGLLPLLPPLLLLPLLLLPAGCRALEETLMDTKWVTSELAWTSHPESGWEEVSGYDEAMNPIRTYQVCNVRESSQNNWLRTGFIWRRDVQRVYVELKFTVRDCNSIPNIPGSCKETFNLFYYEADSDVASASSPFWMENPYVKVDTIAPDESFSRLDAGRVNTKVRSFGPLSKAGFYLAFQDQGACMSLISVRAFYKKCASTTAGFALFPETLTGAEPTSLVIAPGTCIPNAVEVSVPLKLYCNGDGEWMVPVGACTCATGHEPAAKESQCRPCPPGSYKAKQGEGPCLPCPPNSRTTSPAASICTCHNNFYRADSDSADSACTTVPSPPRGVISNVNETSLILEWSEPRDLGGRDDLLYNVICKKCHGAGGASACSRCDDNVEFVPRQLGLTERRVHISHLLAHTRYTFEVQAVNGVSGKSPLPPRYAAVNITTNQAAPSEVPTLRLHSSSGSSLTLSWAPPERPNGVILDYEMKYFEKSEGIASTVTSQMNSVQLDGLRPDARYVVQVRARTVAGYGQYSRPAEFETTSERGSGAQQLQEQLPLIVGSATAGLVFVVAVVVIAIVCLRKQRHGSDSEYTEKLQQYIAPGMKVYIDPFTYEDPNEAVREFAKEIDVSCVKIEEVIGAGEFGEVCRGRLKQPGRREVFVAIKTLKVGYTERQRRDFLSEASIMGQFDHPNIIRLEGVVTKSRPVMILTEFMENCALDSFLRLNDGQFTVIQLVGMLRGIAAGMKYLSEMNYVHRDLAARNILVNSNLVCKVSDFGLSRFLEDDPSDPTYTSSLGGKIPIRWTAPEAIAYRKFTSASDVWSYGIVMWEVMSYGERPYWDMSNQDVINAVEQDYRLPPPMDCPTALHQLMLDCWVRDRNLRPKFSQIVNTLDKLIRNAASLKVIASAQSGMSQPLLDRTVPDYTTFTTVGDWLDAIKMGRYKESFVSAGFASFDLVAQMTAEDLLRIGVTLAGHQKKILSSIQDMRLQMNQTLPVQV

[3] = target: T2, Ephrin type-B receptor 3 (Homo sapiens); conditions: at 1 µM
[4] = target: T3, Ephrin type-B receptor 4 (Homo sapiens) (UniProt P54760); conditions: at 0.1 µM
T3 sequence (whole entry): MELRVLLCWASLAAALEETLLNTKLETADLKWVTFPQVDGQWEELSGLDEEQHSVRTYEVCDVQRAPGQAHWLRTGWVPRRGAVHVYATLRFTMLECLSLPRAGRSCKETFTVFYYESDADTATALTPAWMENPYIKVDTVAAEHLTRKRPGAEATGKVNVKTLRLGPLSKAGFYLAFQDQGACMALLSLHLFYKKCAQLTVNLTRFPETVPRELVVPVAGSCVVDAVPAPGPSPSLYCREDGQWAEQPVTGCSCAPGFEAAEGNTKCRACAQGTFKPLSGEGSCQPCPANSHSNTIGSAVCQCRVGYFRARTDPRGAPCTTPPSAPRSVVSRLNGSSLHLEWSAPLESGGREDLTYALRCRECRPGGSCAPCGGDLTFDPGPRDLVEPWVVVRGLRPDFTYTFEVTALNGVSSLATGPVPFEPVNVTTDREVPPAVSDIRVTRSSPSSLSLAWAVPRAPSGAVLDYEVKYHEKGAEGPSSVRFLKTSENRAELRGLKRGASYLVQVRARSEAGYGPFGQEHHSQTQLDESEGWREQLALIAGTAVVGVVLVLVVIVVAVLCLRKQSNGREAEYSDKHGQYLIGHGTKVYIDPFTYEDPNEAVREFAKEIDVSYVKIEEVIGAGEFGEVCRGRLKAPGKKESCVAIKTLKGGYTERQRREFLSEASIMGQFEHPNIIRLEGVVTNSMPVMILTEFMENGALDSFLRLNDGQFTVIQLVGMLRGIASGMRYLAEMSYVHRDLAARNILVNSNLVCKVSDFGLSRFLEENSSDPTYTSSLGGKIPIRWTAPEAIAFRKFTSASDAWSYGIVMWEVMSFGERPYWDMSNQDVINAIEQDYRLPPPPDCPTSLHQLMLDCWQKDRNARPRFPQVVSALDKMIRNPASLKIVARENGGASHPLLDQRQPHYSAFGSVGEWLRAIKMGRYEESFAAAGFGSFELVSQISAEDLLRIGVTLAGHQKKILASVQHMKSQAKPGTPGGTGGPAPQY

[5] = target: T3, Ephrin type-B receptor 4 (Homo sapiens); conditions: at 1 µM
[6] = target: Receptor tyrosine-protein kinase erbB-2 (Homo sapiens) (UniProt P04626); conditions: at 0.1 µM
Sequence of Receptor tyrosine-protein kinase erbB-2 (Homo sapiens) (P04626 whole entry): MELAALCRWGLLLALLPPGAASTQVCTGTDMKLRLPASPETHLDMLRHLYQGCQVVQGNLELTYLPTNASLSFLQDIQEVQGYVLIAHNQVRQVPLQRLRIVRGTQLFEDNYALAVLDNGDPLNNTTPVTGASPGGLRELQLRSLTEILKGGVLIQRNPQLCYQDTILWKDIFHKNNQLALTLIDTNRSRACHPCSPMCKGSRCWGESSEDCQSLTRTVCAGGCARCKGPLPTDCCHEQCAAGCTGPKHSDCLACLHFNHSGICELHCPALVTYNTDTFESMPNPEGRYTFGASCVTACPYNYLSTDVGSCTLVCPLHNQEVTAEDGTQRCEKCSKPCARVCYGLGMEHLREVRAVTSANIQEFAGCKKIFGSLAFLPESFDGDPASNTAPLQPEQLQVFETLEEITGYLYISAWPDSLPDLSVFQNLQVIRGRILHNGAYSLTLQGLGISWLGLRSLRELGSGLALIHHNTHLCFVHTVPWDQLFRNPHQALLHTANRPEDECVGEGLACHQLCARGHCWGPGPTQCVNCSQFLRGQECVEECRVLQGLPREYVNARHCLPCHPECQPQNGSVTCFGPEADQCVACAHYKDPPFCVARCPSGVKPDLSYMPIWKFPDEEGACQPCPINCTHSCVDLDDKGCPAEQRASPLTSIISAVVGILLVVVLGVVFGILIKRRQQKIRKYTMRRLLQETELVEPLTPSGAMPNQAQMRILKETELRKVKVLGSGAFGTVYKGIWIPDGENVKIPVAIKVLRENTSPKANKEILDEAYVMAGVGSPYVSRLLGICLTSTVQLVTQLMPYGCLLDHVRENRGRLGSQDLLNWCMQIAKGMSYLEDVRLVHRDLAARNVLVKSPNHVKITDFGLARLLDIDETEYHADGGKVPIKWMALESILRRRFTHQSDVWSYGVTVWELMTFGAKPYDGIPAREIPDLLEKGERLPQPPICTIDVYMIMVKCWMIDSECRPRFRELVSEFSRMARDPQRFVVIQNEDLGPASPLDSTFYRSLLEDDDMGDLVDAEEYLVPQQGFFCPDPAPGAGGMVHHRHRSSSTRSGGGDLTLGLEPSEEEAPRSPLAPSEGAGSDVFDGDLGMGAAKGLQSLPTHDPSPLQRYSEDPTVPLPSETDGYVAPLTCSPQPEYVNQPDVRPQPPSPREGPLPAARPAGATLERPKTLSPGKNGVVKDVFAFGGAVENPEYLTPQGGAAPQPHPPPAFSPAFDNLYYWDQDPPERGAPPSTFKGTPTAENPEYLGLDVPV

[7] = target: Receptor tyrosine-protein kinase erbB-2 (Homo sapiens) (UniProt P04626); conditions: at 1 µM
[8] = target: Receptor tyrosine-protein kinase erbB-4 (Homo sapiens) (UniProt Q15303); conditions: at 0.1 µM
[9] = target: Receptor tyrosine-protein kinase erbB-4 (Homo sapiens) (UniProt Q15303); conditions: at 1 µM
[10] = target: Tyrosine-protein kinase Fer (Homo sapiens) (UniProt P16591); conditions: at 0.1 µM
[11] = target: Tyrosine-protein kinase Fer (Homo sapiens) (UniProt P16591); conditions: at 1 µM
[12] = target: Tyrosine-protein kinase Fes/Fps (Homo sapiens) (UniProt P07332); conditions: at 0.1 µM
Sequence of Tyrosine-protein kinase Fes/Fps (Homo sapiens) (P07332 whole entry): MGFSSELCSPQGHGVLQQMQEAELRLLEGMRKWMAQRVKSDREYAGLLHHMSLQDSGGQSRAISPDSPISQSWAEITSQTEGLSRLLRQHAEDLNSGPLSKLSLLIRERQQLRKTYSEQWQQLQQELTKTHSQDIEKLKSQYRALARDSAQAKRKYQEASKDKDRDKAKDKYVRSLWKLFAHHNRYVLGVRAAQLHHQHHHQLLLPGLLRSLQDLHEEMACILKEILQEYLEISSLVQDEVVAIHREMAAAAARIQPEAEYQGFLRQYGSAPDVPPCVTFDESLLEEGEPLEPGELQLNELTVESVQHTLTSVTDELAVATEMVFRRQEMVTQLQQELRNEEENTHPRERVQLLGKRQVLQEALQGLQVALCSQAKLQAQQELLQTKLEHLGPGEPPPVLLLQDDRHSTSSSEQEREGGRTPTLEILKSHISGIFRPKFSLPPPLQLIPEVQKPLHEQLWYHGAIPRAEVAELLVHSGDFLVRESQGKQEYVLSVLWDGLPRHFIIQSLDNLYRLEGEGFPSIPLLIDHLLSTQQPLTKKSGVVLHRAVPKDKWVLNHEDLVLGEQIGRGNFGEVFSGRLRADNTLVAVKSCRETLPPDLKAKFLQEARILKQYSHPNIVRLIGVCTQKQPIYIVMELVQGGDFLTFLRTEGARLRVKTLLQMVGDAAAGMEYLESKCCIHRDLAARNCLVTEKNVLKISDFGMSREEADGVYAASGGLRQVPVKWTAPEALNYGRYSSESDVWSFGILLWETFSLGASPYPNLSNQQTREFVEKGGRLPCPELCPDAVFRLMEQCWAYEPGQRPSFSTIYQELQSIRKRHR

[13] = target: Tyrosine-protein kinase Fes/Fps (Homo sapiens) (UniProt P07332); conditions: at 1 µM
[14] = target: Fibroblast growth factor receptor 1 (Homo sapiens) (UniProt P11362); conditions: at 0.1 µM
Sequence of Fibroblast growth factor receptor 1 (Homo sapiens) (P11362 22-822 limits assumed): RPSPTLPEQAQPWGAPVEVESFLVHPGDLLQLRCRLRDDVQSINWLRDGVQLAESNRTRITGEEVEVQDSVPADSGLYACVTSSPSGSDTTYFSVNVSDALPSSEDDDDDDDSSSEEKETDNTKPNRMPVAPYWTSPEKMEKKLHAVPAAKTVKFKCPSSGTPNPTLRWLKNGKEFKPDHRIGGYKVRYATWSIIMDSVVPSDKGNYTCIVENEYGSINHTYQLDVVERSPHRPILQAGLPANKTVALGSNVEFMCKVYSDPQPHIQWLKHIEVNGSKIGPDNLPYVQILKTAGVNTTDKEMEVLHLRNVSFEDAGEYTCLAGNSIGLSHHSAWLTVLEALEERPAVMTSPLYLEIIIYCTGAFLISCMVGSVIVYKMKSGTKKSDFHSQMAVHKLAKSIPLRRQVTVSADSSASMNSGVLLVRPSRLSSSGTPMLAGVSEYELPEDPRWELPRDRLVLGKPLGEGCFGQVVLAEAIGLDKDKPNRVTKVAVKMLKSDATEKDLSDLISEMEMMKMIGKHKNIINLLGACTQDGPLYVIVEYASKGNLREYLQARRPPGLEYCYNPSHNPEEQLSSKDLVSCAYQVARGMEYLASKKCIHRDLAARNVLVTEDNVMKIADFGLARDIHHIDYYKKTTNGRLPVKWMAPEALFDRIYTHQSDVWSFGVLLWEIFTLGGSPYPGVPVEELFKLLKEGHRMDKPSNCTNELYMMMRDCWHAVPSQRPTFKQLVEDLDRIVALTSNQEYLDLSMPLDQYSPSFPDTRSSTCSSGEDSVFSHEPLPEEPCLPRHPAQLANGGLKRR

[15] = target: Fibroblast growth factor receptor 1 (Homo sapiens) (UniProt P11362); conditions: at 1 µM
[16] = target: Fibroblast growth factor receptor 2 (Homo sapiens) (UniProt P21802); conditions: at 0.1 µM
Sequence of Fibroblast growth factor receptor 2 (Homo sapiens) (P21802 22-821 limits assumed): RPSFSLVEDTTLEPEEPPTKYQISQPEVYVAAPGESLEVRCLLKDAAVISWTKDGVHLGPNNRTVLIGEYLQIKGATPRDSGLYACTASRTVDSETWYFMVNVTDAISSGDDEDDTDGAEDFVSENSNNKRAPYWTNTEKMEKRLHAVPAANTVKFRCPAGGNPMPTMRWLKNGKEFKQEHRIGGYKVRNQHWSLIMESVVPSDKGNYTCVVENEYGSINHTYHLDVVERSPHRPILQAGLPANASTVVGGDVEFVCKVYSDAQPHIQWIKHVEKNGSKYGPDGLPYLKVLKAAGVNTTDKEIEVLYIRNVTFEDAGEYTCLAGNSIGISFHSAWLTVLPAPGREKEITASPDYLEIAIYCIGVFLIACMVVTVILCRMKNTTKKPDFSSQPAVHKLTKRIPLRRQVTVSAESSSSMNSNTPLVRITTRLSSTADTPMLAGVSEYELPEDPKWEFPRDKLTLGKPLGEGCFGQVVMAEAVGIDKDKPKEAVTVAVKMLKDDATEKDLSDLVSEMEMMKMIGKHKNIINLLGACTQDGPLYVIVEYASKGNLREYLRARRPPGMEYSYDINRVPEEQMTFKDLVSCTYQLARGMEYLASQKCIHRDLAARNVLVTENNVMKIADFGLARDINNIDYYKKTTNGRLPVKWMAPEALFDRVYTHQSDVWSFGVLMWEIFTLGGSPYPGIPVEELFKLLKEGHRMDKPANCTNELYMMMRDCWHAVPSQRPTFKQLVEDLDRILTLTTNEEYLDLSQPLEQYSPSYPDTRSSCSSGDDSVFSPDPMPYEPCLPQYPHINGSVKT

[17] = target: Fibroblast growth factor receptor 2 (Homo sapiens) (UniProt P21802); conditions: at 1 µM
[18] = target: Fibroblast growth factor receptor 3 (Homo sapiens) (UniProt P22607); conditions: at 0.1 µM
Sequence of Fibroblast growth factor receptor 3 (Homo sapiens) (P22607 23-806 limits assumed): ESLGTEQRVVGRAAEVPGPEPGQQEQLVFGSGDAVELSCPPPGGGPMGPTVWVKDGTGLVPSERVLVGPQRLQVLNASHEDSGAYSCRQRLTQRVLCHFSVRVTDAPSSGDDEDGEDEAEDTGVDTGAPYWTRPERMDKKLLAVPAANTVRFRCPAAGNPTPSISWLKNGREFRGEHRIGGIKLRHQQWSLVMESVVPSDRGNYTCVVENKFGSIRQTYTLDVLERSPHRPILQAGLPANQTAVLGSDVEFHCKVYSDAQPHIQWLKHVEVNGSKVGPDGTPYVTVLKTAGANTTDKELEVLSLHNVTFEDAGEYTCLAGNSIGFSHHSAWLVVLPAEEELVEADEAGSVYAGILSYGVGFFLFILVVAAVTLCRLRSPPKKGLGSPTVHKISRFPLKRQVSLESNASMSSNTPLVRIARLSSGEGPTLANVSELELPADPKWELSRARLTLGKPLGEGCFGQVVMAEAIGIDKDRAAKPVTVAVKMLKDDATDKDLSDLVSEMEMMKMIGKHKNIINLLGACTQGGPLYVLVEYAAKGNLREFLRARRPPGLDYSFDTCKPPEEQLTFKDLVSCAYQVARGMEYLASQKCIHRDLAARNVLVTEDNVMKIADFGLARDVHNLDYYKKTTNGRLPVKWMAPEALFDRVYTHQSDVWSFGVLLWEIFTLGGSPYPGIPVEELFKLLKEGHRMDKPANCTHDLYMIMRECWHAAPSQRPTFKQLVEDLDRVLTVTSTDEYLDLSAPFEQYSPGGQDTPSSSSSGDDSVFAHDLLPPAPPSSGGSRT

[19] = target: Fibroblast growth factor receptor 3 (Homo sapiens) (UniProt P22607); conditions: at 1 µM
[20] = target: Fibroblast growth factor receptor 4 (Homo sapiens) (UniProt P22455); conditions: at 0.1 µM;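 note: values are mean percent inhibition of FGFR4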

Fc1ccc(-c2ncn(C3CCNCC3)c2-c2ccnc(Oc3ccc4c(c3)OCO4)n2)cc1
inhibition [1]: 16.5% | inhibition [2]: 5.97% | inhibition [3]: 3.71% | inhibition [4]: 1.53% | inhibition [5]: 3.9% | inhibition [6]: -0.35% | inhibition [7]: 12% | inhibition [8]: 10.6% | inhibition [9]: 19.3% | inhibition [10]: 6.11% | inhibition [11]: 10.4% | inhibition [12]: 4.19% | inhibition [13]: 3.36% | inhibition [14]: 3.51% | inhibition [15]: 11.8% | inhibition [16]: 6.16% | inhibition [17]: 12% | inhibition [18]: 6.95% | inhibition [19]: 9.41%

O=C(Nc1n[nH]c2cc(-c3ccccc3)ccc12)C1CC1
inhibition [1]: 17.1% | inhibition [2]: 2.9% | inhibition [3]: 2.89% | inhibition [4]: 2.92% | inhibition [5]: 4.63% | inhibition [6]: 4.46% | inhibition [7]: 1.33% | inhibition [8]: 13.8% | inhibition [9]: 15.8% | inhibition [10]: 6.13% | inhibition [11]: 5.6% | inhibition [12]: 2.97% | inhibition [13]: 2.53% | inhibition [14]: 8.51% | inhibition [15]: 2.95% | inhibition [16]: 3.3% | inhibition [17]: 7.98% | inhibition [18]: 6.47% | inhibition [19]: 5.96% | inhibition [20]: -0.91%

Clc1ccc(CNc2nccc(-c3cnn4ncccc34)n2)cc1
inhibition [1]: 9.79% | inhibition [2]: 2.09% | inhibition [3]: 2% | inhibition [4]: 0.83% | inhibition [5]: 0.64% | inhibition [6]: -2.69% | inhibition [7]: 2.99% | inhibition [8]: 3.33% | inhibition [9]: 1.08% | inhibition [10]: 3.91% | inhibition [11]: 1.93% | inhibition [12]: 0.01% | inhibition [13]: 1.6% | inhibition [14]: 0.58% | inhibition [15]: -1.59% | inhibition [16]: 0.2% | inhibition [17]: 1.7% | inhibition [18]: -0.71% | inhibition [19]: -0.67% | inhibition [20]: 4.74%

COc1cccc(/C=N/Nc2ncnc3c2cnn3-c2cccc(OC)c2)c1
inhibition [1]: 5.8% | inhibition [2]: 1.82% | inhibition [3]: 3.68% | inhibition [4]: 0.66% | inhibition [5]: 1.2% | inhibition [6]: 0.2% | inhibition [7]: 5.67% | inhibition [8]: 5.57% | inhibition [9]: 10% | inhibition [10]: -0.09% | inhibition [11]: 3.78% | inhibition [12]: 3.43% | inhibition [13]: 3.25% | inhibition [14]: 4.2% | inhibition [15]: 2.4% | inhibition [16]: 5.34% | inhibition [17]: 6.12% | inhibition [18]: 4.59% | inhibition [19]: 5.11% | inhibition [20]: 2.44%

CCc1cccc(CC)c1/C=C/c1cncc(C(=O)NC)c1
inhibition [1]: 11.1% | inhibition [2]: 3.73% | inhibition [3]: 2.63% | inhibition [4]: 1.12% | inhibition [5]: 1.84% | inhibition [6]: 0.13% | inhibition [7]: -1.35% | inhibition [8]: 12.1% | inhibition [9]: 14.1% | inhibition [10]: 1.86% | inhibition [11]: 1.64% | inhibition [12]: 2.16% | inhibition [13]: 2.33% | inhibition [14]: 5.4% | inhibition [15]: 11.8% | inhibition [16]: 5.9% | inhibition [17]: 9.23% | inhibition [18]: 6.74% | inhibition [19]: 9.45% | inhibition [20]: -1.16%

O=C1Nc2ccccc2/C1=C/Nc1ccc(-n2cncn2)cc1
inhibition [1]: 8.52% | inhibition [2]: 4.57% | inhibition [3]: 2.77% | inhibition [4]: 2.19% | inhibition [5]: 2.59% | inhibition [6]: 3.17% | inhibition [7]: 9.83% | inhibition [8]: 9.69% | inhibition [9]: 12.5% | inhibition [10]: 3.94% | inhibition [11]: 11.2% | inhibition [12]: 2.67% | inhibition [13]: 2.63% | inhibition [14]: 2.75% | inhibition [15]: 9.98% | inhibition [16]: 5.38% | inhibition [17]: 24.9% | inhibition [18]: 7.96% | inhibition [19]: 22%

COc1cc(N2CCN(C(C)C)CC2)ccc1Nc1nc(Nc2ccc(F)cc2C(=O)NC[C@@H](O)CO)c2cc[nH]c2n1
inhibition [1]: 6.9% | inhibition [2]: 0.85% | inhibition [3]: -0.23% | inhibition [4]: -2.73% | inhibition [5]: -3.91% | inhibition [6]: 3.24% | inhibition [7]: 10.5% | inhibition [8]: 9.31% | inhibition [9]: 15.7% | inhibition [10]: 17.7% | inhibition [11]: 60.2% | inhibition [12]: 4.45% | inhibition [13]: 20.1% | inhibition [14]: -0.71% | inhibition [15]: 5.9% | inhibition [16]: 1.11% | inhibition [17]: 1.86% | inhibition [18]: 1.06% | inhibition [19]: 3.63% | inhibition [20]: -2.86%

— ChEMBL document CHEMBL1961873, “Compounds: GSK PKIS; Assays: Nanosyn kinase panel” (2012)
